From PubChem BioAssay (EPA / NIEHS)
Inconclusive results are not listed. Calls of active or inactive are those of the source. The calls were made as follows: active = hit-call score of the fitted dose curve at least 0.9, where 1 is the maximum; inconclusive = response in the unintended direction; inactive = score below 0.9.

biological target: Glycogen synthase kinase-3 beta (Homo sapiens) (UniProt P49841); assay: NVS_ENZ_hGSK3b: NovaScreen (NVS) Enzymatic Assay for human Glycogen Synthase Kinase-3 beta (GSK3b) (AID 2283165)
Procedure, shortened: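 Recombinant enzyme with specific fluorescent substrate, 1 h, product separated by electrophoretic mobility shift. Primary duplicate screen at 25 uM; actives (e.g. 30% inhibition) followed in singleton concentration-response to 50 uM. Signal loss fitted versus DMSO.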

Sequence of Glycogen synthase kinase-3 beta (Homo sapiens) (P49841 whole entry, looked up): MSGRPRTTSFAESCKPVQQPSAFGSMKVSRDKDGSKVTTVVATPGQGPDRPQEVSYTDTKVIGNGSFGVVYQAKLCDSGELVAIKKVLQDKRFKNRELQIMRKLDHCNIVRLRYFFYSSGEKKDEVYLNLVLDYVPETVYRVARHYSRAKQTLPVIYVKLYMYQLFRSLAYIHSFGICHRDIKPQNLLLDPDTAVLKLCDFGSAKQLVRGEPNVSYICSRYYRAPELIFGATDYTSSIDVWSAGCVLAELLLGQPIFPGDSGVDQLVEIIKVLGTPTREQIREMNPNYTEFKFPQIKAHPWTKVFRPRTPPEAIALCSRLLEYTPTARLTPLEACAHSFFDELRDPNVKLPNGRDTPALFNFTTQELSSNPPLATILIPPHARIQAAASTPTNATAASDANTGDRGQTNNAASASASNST

outcome, inactive:
O=c1ccc2ccccc2o1
OC12N=C(c3ccccc3)SC1Cc1cc(Cl)ccc12 (stereo not drawn)
CC1=CC(=O)/C(=C(/C)O)C(=O)O1
CCCCCCCCCCCCO
Oc1ccccc1

biological target: human Janus Kinase 2 (Jak2), JAK2 (gene 3717) (UniProt O60674); assay: NVS_ENZ_hJak2: NovaScreen (NVS) Enzymatic Assay for human Janus Kinase 2 (Jak2) (AID 2283169)
Procedure, shortened: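 Cell-free recombinant human JAK2 enzyme activity assay, fluorescence/electrophoretic mobility shift read 1 h after dosing. Screened in duplicate at 25 uM, then concentration-response up to 50 uM; activity as signal loss relative to DMSO.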

Sequence of human Janus Kinase 2 (Jak2), JAK2 (gene 3717) (O60674 whole entry, looked up): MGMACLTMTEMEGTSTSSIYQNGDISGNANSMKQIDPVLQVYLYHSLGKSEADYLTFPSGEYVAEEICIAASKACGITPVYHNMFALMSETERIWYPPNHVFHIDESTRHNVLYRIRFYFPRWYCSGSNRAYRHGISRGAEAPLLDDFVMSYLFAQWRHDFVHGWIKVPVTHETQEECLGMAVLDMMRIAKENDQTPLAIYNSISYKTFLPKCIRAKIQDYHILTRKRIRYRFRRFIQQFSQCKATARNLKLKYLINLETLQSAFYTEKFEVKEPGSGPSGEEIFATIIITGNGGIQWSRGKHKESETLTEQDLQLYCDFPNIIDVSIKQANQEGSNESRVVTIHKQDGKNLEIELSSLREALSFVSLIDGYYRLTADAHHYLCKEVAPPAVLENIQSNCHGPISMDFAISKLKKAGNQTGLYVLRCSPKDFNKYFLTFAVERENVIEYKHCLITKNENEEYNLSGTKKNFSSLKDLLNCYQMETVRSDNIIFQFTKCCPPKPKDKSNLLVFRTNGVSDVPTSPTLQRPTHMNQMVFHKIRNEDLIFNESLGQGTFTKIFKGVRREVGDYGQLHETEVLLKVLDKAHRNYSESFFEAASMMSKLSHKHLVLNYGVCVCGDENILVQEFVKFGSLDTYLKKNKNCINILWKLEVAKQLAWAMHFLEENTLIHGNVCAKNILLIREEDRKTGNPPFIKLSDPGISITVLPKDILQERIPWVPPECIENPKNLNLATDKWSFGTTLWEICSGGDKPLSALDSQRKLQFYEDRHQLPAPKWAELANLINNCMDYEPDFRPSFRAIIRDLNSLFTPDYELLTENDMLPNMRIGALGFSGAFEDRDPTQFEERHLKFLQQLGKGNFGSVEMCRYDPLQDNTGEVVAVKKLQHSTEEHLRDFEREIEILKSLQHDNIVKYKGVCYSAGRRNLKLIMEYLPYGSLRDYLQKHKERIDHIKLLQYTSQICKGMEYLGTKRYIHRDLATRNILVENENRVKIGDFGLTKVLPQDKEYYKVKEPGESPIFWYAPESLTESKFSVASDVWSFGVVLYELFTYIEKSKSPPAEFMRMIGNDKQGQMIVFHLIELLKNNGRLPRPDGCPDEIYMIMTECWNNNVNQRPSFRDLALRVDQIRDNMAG

outcome, inactive:
CCO[Si](CCCNC(N)=O)(OCC)OCC
O=C(O)c1ccccc1C(=O)OCc1ccccc1
O=C(OCCCCCCOC(=O)c1ccccc1)c1ccccc1
